Compound activity from PubChem BioAssay.
FLuc modulator = firefly luciferase modulation, counter-screen for miR-21 project; Potency, µM (doses to about 57.5 µM), actives largely listed as inhibitors; purified FLuc, Km substrates, luminescence inhibition; AID 588342; 360,000 compounds, 6.9% hits; P08659; note: nearly all actives have a fitted effect of over 55% in size
Target sequence (P08659 whole entry, looked up): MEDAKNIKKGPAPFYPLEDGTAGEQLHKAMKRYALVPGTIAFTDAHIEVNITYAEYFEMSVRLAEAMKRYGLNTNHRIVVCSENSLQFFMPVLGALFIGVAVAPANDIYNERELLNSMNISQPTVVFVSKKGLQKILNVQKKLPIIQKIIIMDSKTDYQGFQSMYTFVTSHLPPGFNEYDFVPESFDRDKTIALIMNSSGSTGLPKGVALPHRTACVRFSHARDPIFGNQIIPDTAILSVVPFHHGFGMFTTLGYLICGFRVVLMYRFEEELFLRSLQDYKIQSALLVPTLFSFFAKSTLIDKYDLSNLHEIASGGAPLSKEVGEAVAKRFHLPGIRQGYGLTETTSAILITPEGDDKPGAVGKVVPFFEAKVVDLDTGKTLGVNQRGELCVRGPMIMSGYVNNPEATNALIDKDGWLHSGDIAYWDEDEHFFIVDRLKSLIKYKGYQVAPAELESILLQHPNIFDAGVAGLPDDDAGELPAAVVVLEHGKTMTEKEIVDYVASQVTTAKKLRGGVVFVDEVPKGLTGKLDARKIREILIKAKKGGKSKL
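Purified P. pyralis luciferase (10nM final) with 10uM D-luciferin and 10uM ATP (Km levels) in 50mM Tris acetate pH 7.5, 10mM Mg acetate, 0.01% Tween-20, 0.05% BSA; qHTS 6-point titration, ~60 µM downward; luminescence read.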
Rab9 prom act = activates the Rab9 promoter | 320,000 compounds, 2.8% hits | Huh7 Rab9 promoter-luciferase reporter, luminescence, 24 h | Potency, µM (titrated, usually from 9.22 µM), most hits filed as activators; note: nearly all actives have a fitted effect of over 60% in size
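Steps: seed 1500 Huh7 Rab9-luc cells per well, rest 2 h at 37 °C; add compound in DMSO; incubate 24 h; add luciferase reagent, 10 min ambient; read luminescence.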
SMN2 splice up = increases expression of the SMN2 splice variant. HEK293 SMN2-luciferase splicing reporter, luminescence, 30-36 h. Potency, µM (titrated, usually from 46.1 µM), most hits filed as activators. 210,000 compounds, 2.8% hits; note: nearly all actives have a fitted effect of over 55% in size
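qHTS luciferase splicing reporter: luminescence rises when SMN2 exon 7 is included in transfected HEK293 cells. Compound exposure lasted 30-36 h at 37C, with 4.5 mM final sodium butyrate as control, followed by a ONE-Glo read.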
Luc counter = counter-screen: inhibitors of Kinase-Glo firefly luciferase; Q27757; Kinase-Glo luciferase, ATP luminescence, 8 min; Potency, µM (doses to about 38.3 µM), hits mostly inhibitors; 200,000 compounds, 0.28% hits; AID 1379; note: nearly all actives have a fitted effect of over 60% in size
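Luminescence was the read-out, taken after 8-minute incubation at ambient temperature. Luciferase turned over luciferin with 10 uM ATP in imidazole pH 7.2 buffer containing KCl, MgCl2, Tween 20 and BSA.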
NPC1 prom act = activators of NPC1 promoter; 320,000 compounds, 2.4% hits; Potency, µM (highest dose often 9.22 µM), hits mostly activators; AID 485313; Huh7 NPC1 promoter luciferase reporter, 24 h; note: nearly all actives have a fitted effect of over 60% in size
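Stably transfected Huh7 (NPC1 promoter→luciferase), 1500 cells/well in Opti-MEM + 10% FBS, 2 h settle, then compound 24 h at 37 °C. Luminescence after 10 min with Amplite reagent.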
ELG1 genotox = genotoxicity induction in ELG1-luciferase HEK293T cells; 330,000 compounds, 1.3% hits; Potency, µM (doses to about 46 µM), most hits filed as activators; AID 504466; HEK293T ELG1-luciferase reporter, luminescence, 16 h; note: nearly all actives have a fitted effect of over 60% in size
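Step 1: seed 2,000 HEK293T ELG1-luciferase cells per well. Step 2: add compound or DMSO, incubate 16 hr at 37 °C. Step 3: ONE-Glo, 30 min at room temperature, read luminescence.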
Large screens that a line does not name were inactive. Sampled rows, rich in hits. Any-hit rate of the full collection: about 7.5%. Calls come from the whole dose curve; as a rule, active = well fitted curve in the direction sought with a large enough effect; inconclusive = small, poorly fitted or top-dose-only effect, or another doubt; inactive = no such curve, though single readings can be large; an effect the other way counts as inactive or inconclusive.

Cc1cc(/C=c2/sc3nc4ccccc4n3c2=O)c(C)n1-c1ccccn1	FLuc modulator 0.135µM, Luc counter inconclusive
Brc1ccc2oc3c(N4CCOCC4)ncnc3c2c1	FLuc modulator 15.1µM, Rab9 prom act inconclusive, NPC1 prom act inconclusive
CC(C)(C)C(=O)NC(=S)Nc1sc2c(c1C(N)=O)CCC2	FLuc modulator 4.8µM, Rab9 prom act inconclusive, SMN2 splice up 10µM, NPC1 prom act inconclusive
C/C(=N\NC(=O)CNC(=O)c1ccc2c(c1)OCCO2)c1ccco1	none (no result: SMN2 splice up, Luc counter)
O=C(COc1ccccc1F)Nc1ccc(-c2nc3ccccc3s2)cc1	Rab9 prom act 0.63µM, NPC1 prom act 0.89µM (no result: FLuc modulator, SMN2 splice up, Luc counter, ELG1 genotox)
COc1ccc(C2=NN(c3nc(C(=O)O)cs3)C(O)(C(F)(F)F)C2)c(OC)c1 (centres undefined)	FLuc modulator 11µM
CC(=O)N1CCc2c(sc3c2c(=O)n(CCc2ccccc2)c(=O)n3CC(=O)Nc2ccccc2F)C1	none (no result: Rab9 prom act, Luc counter, NPC1 prom act, ELG1 genotox)
Cc1ccccc1C(=O)Nc1nnc(SCC(=O)NC2CC2)s1	FLuc modulator 8.5µM, Rab9 prom act 2.2µM, NPC1 prom act 2.5µM, ELG1 genotox inconclusive (no result: SMN2 splice up, Luc counter)
Nc1nccc(-c2cccs2)n1	none
O=C(Cc1ccccn1)c1ccc(Cl)cc1	FLuc modulator 12µM, Rab9 prom act 2.82µM, NPC1 prom act inconclusive, ELG1 genotox inconclusive (no result: SMN2 splice up, Luc counter)
CCC1=C([N+](=O)[O-])C(c2ccc3c(c2)OCO3)NC(=O)N1 (centres undefined)	none (no result: SMN2 splice up, Luc counter)
O=C(CCC(=O)c1cccs1)c1cccs1	FLuc modulator 4.78µM, Rab9 prom act 0.631µM, NPC1 prom act 1.26µM, ELG1 genotox 16.4µM (no result: SMN2 splice up)
Clc1cccc(/C=N/Nc2nc(Cl)nc3ccccc23)c1	FLuc modulator 4.8µM, Rab9 prom act 4µM, SMN2 splice up 22µM, NPC1 prom act 2.8µM, ELG1 genotox inconclusive
COc1cccc(COC(=O)c2ccc(-c3nnn(Cc4cccc(OC)c4)n3)cc2)c1	none (no result: Rab9 prom act, Luc counter, NPC1 prom act, ELG1 genotox)
Clc1ccccc1/C=C/c1nc(-c2cccnc2)no1	FLuc modulator 1.7µM, Rab9 prom act 0.63µM, NPC1 prom act 1.3µM, ELG1 genotox inconclusive (no result: SMN2 splice up, Luc counter)
Cc1ccc(N(C)C)cc1	none (no result: FLuc modulator, Rab9 prom act, Luc counter, NPC1 prom act, ELG1 genotox)
O=S(=O)(Nc1cccc(-c2nnco2)c1)c1ccc(Cl)cc1	none (no result: SMN2 splice up, Luc counter)
COc1ccc(NC(=O)c2ccc(C(=O)c3ccccc3)o2)cc1	FLuc modulator inconclusive, Rab9 prom act inconclusive
COc1cc(Cl)c(C)cc1NC(=O)Cn1c2ncccc2c(=O)n1-c1ccccc1	none (no result: Rab9 prom act, SMN2 splice up, Luc counter, NPC1 prom act, ELG1 genotox)
CC(C)NS(=O)(=O)c1ccc(Br)c(C(=O)OC(C)C(=O)NC2CCCCC2C)c1 (centres undefined)	none (no result: SMN2 splice up, Luc counter)
CCN1CCN(Cc2c(C(=O)N/N=C(\C)c3ccc(Cl)c(Cl)c3)nnn2-c2nonc2N)CC1	none (no result: SMN2 splice up, Luc counter)
Cc1cc(NC(=O)c2ccc(Cl)cc2)no1	FLuc modulator 7.6µM, Rab9 prom act 3.2µM, SMN2 splice up 11µM, NPC1 prom act inconclusive, ELG1 genotox 8.2µM
C/C(=N\Nc1ccccn1)c1ccc(S(=O)(=O)NCc2ccco2)cc1	FLuc modulator inconclusive
c1ccc(N/N=C(\Cc2nc3ccccc3[nH]2)c2ccccc2)cc1	FLuc modulator 7.6µM, SMN2 splice up 13µM, NPC1 prom act inconclusive, ELG1 genotox inconclusive
O=C(CSc1nnc(NC(=O)c2c(F)cccc2F)s1)NC1CC1	none (no result: SMN2 splice up, Luc counter)
O=C1C2C3C=CC(C3)C2C(=O)N1/N=C/c1cn(Cc2ccccc2)c2ccccc12 (centres undefined)	FLuc modulator inconclusive
C=C(CC(=O)O)C(=O)O (tested in a mixture with another compound)	none (no result: FLuc modulator, Rab9 prom act, NPC1 prom act, ELG1 genotox)
Cc1ccc(C)c(NC(=O)CSc2nnc(-c3ccccc3)n2N)c1	none
Cc1ccc(CCNC(=O)c2cc3c(=O)oc4ccccc4c3s2)cc1	none (no result: Rab9 prom act, Luc counter, NPC1 prom act, ELG1 genotox)
CCC(=O)Nc1cccc(-c2nc3ccccc3o2)c1	FLuc modulator inconclusive
COc1cccc(-c2cc(C(=O)NCC3CCCO3)c3cc(Br)cc(C)c3n2)c1 (centres undefined)	FLuc modulator 2.7µM, ELG1 genotox inconclusive (no result: SMN2 splice up, Luc counter)
CCOc1ccc(N=C(C)C2=C(O)c3ccccc3C2=O)cc1	FLuc modulator 1.35µM, Rab9 prom act 1.26µM, NPC1 prom act 0.794µM, ELG1 genotox inconclusive (no result: SMN2 splice up, Luc counter)
COc1ccc(N2C(=O)C(Cl)=C(Nc3ccccc3OC)C2=O)cc1	FLuc modulator 24µM
